# Assays:
# Assay in all cases: pooled miR-30 sensor sort-seq; sequence = guide strand
# Conditions in all cases: shRNA
# TSEN34 = biological target: TSEN34
# TSPAN3 = biological target: TSPAN3
# TSPAN8 = biological target: TSPAN8
# TSPY2 = biological target: TSPY2
# TSPYL2 = biological target: TSPYL2
# TUBA8 = biological target: TUBA8
# TTLL4 = biological target: TTLL4
# TTYH3 = biological target: TTYH3
# TUBAL3 = biological target: TUBAL3
# TTLL3 = biological target: TTLL3
# TXLNG = biological target: TXLNG
# UBXN2A = biological target: UBXN2A
# UNC5D = biological target: UNC5D
# UST = biological target: UST
# VAMP8 = biological target: VAMP8
# UXS1 = biological target: UXS1
# UTS2D = biological target: UTS2D
# VAMP1 = biological target: VAMP1
# WFDC12 = biological target: WFDC12
sequence,measurement,setting,value
TTCTGCTTCTTAGCAGCCTGGC,sensor-assay potency score (higher = more potent),TSEN34,-0.77
TCTAGTTTCTGCTTCTTAGCAG,sensor-assay potency score (higher = more potent),TSEN34,0.419
AATTCCACAACAATGCAGCTGT,sensor-assay potency score (higher = more potent),TSPAN3,0.00279
AATCTTCTCCAGGAGCTCCTGA,sensor-assay potency score (higher = more potent),TSEN34,-1.01
TAGATTTGAAAACAGCTCCTAG,sensor-assay potency score (higher = more potent),TSPAN8,-0.482
TTATACACTTTCTGAATGCTGC,sensor-assay potency score (higher = more potent),TSPAN3,-0.18
TTTCTTGTAGCTTCTTCACTAC,sensor-assay potency score (higher = more potent),TSPAN3,-0.264
TACTGTAGCGCAGCTCGTGGGC,sensor-assay potency score (higher = more potent),TSEN34,-0.594
ATGAACACGATGCTTCTCTTCT,sensor-assay potency score (higher = more potent),TSPY2,-0.856
TCGGGCATCAGCAGCAGCGGGA,sensor-assay potency score (higher = more potent),TSEN34,-1.31
TTGCTTGAGAGTCATTGCTTAC,sensor-assay potency score (higher = more potent),TSPAN8,-1.33
TCCTGCACAGCCTCCATCCTGA,sensor-assay potency score (higher = more potent),TSPY2,-1.01
TACACTTTCTGAATGCTGCGAT,sensor-assay potency score (higher = more potent),TSPAN3,1.02
TTGCTGGCAGTCTCTCTGCAGC,sensor-assay potency score (higher = more potent),TSPAN3,-1.25
TCTTGCAGAGATGAACACGATG,sensor-assay potency score (higher = more potent),TSPY2,-0.976
TCAATGTCTGAGATCTCGCTGA,sensor-assay potency score (higher = more potent),TSPYL2,0.0217
TCATTGTCACTGTCGCTGCTGT,sensor-assay potency score (higher = more potent),TSPYL2,-0.335
TCTCTGTAGATACTGTAGCGCA,sensor-assay potency score (higher = more potent),TSEN34,-0.97
TTCATTGTCACTGTCGCTGCTG,sensor-assay potency score (higher = more potent),TSPYL2,0.841
TAGACCAGGAAGTCACCTCCGA,sensor-assay potency score (higher = more potent),TSEN34,0.0618
TAGGATACCTGTCGCCACCTGC,sensor-assay potency score (higher = more potent),TSPAN8,-0.685
TTTCTTTGAACCAATCTGTATT,sensor-assay potency score (higher = more potent),TSPAN3,-1.05
TATAGCACCGCAGCATCCCAGG,sensor-assay potency score (higher = more potent),TSPAN8,-1.12
TATGAAAAACAACAGAAGCATG,sensor-assay potency score (higher = more potent),TSPAN8,-1.79
TTGATCAAAATTGAAATTCTGG,sensor-assay potency score (higher = more potent),TSPYL2,0.568
TAGACTGGACACGCCAGTCCAG,sensor-assay potency score (higher = more potent),TSEN34,-1.11
ATGTCTGAGATCCTGTACCTGC,sensor-assay potency score (higher = more potent),TSPYL2,-1.08
TAAGCAGGATCTCTACTCCTTC,sensor-assay potency score (higher = more potent),TSPAN3,-0.519
TTGAGAGTCATTGCTTACTCGT,sensor-assay potency score (higher = more potent),TSPAN8,-0.804
TTTGAAAACAGCTCCTAGGATA,sensor-assay potency score (higher = more potent),TSPAN8,-0.99
AACAACAGAAGCATGCAGCGAC,sensor-assay potency score (higher = more potent),TSPAN8,-0.179
TTTCTTGCCATAATCCAGGGAG,sensor-assay potency score (higher = more potent),TUBA8,-0.376
TTCTTCTGTATCTTCAGTCTCA,sensor-assay potency score (higher = more potent),TTLL4,0.119
TTGCTAGTCTCTGATTTGCTGA,sensor-assay potency score (higher = more potent),TTLL4,-0.807
TGTATCTTCAGTCTCAGCCTGA,sensor-assay potency score (higher = more potent),TTLL4,0.277
AATAGCGACATTCACATCCTTG,sensor-assay potency score (higher = more potent),TUBA8,-0.744
TCGCACTTCACCATCTGGCTGT,sensor-assay potency score (higher = more potent),TUBA8,-0.0578
TTGCCGTAGAATCCCACTGCGA,sensor-assay potency score (higher = more potent),TTYH3,-1.44
TAACTTGACATTCATTTGCACC,sensor-assay potency score (higher = more potent),TUBAL3,-1.19
TTTTGCTGCCAGGTGTGCGGGA,sensor-assay potency score (higher = more potent),TTYH3,-0.687
ATTGAGGACACAATCTGACTGA,sensor-assay potency score (higher = more potent),TUBA8,0.101
TAGCCCAGCCACCTGTACCAGT,sensor-assay potency score (higher = more potent),TTYH3,-1.16
TTTCTTCTTCAAACGAATCAGT,sensor-assay potency score (higher = more potent),TUBA8,-0.469
TTTATTGACACTGTAGTTGGTC,sensor-assay potency score (higher = more potent),TTLL4,0.947
TTCAGCACCTCCTGGACGCGGA,sensor-assay potency score (higher = more potent),TTYH3,-0.58
TAGTTTTGACAACAACATCCTT,sensor-assay potency score (higher = more potent),TTLL4,-0.466
TTGAGTATCACGTCATCCTTTG,sensor-assay potency score (higher = more potent),TTLL4,-0.629
TTCATTGTTGGTACTGACCCAC,sensor-assay potency score (higher = more potent),TUBAL3,0.0791
TTGGATTGTAAAGATCTTCTTC,sensor-assay potency score (higher = more potent),TTLL3,0.486
TCGCACATACATCTTGAGCAGG,sensor-assay potency score (higher = more potent),TTLL4,-1.1
TTGGCTCTCATGCTGGAGGTGT,sensor-assay potency score (higher = more potent),TTYH3,-0.0842
ATGATGACACACCAGGCCGTGC,sensor-assay potency score (higher = more potent),TTYH3,-1.46
TCATCATCGTTGATCTTGCTAG,sensor-assay potency score (higher = more potent),TUBA8,-0.473
TATTTGGCTCTCATGCTGGAGG,sensor-assay potency score (higher = more potent),TTYH3,-0.854
TTTTTATTGACACTGTAGTTGG,sensor-assay potency score (higher = more potent),TTLL4,-0.76
TCGAACTTGTGGTCGAGGCGGG,sensor-assay potency score (higher = more potent),TUBA8,-0.697
TTGAGGACACAATCTGACTGAT,sensor-assay potency score (higher = more potent),TUBA8,-0.409
TTGCACGTAGTCCAGATGCAGG,sensor-assay potency score (higher = more potent),TTYH3,-1.46
TACATGAGGTCGAACTTGTGGT,sensor-assay potency score (higher = more potent),TUBA8,-0.814
TAGTCGGTGTCCTCGGGCCGGA,sensor-assay potency score (higher = more potent),TTYH3,-1.53
TTGATCACAGGTAACGTCTGGG,sensor-assay potency score (higher = more potent),TTLL4,0.356
TTGATCTTGCTAGCTTGAGCAT,sensor-assay potency score (higher = more potent),TUBA8,-0.893
AAGCTCAGCCACGACATCCTGC,sensor-assay potency score (higher = more potent),TTYH3,-0.514
AGTTTTGACAACAACATCCTTT,sensor-assay potency score (higher = more potent),TTLL4,-0.763
TGCATTTTCCAGCTGATCCTGT,sensor-assay potency score (higher = more potent),TUBAL3,-0.383
TAGCAGAAGCCGGTCAGCGCTT,sensor-assay potency score (higher = more potent),TTYH3,-0.823
TTTGACAACAACATCCTTTATC,sensor-assay potency score (higher = more potent),TTLL4,-1.2
TGATCTTGCTAGCTTGAGCATC,sensor-assay potency score (higher = more potent),TUBA8,-1.14
TTAGCTTCTGATGCTCTCGAAT,sensor-assay potency score (higher = more potent),TTLL4,-0.842
TAGAATCCCACTGCGATGCCGG,sensor-assay potency score (higher = more potent),TTYH3,-0.487
TTGAGGTTGGTATAGGTAGGGC,sensor-assay potency score (higher = more potent),TUBA8,-0.964
TTTTAGTTGTACTTCCTGCTGT,sensor-assay potency score (higher = more potent),TXLNG,0.554
TAATATATCTTGATAACTGGTA,sensor-assay potency score (higher = more potent),UBXN2A,0.173
ATAACTTCTGAAATCGTCGTTG,sensor-assay potency score (higher = more potent),UBXN2A,0.446
TTAGTCTACCAGGACATCTTGT,sensor-assay potency score (higher = more potent),UNC5D,-0.288
TTGTCCTACATCATAAGCCTTT,sensor-assay potency score (higher = more potent),UNC5D,-0.645
TATATTTTTAATCAGTTCCATT,sensor-assay potency score (higher = more potent),UST,-1.14
TAACAGCAGCACATCTTCCAAC,sensor-assay potency score (higher = more potent),UST,-0.452
TAATATTCTTAACTCCCTCCAC,sensor-assay potency score (higher = more potent),VAMP8,0.103
TTCAACCATCTCTTCAATCTTG,sensor-assay potency score (higher = more potent),UXS1,-0.0638
TTATTCAGTAGAGCCAGCAATA,sensor-assay potency score (higher = more potent),UTS2D,-1.61
TAGTCGTCTGTTACTGGTCATG,sensor-assay potency score (higher = more potent),VAMP1,-1.49
ATGATAAAAACAATCACGCAGA,sensor-assay potency score (higher = more potent),VAMP8,-0.843
TAGCTTGGCAGCACTGCTCTCA,sensor-assay potency score (higher = more potent),VAMP1,-0.655
AGCATGATCATCATCTTGCAGT,sensor-assay potency score (higher = more potent),VAMP1,-1.92
ATCTTCACGTTCTTCCACCAGA,sensor-assay potency score (higher = more potent),VAMP8,-1.17
TTTGTTTAAACCTTCCTCCAGC,sensor-assay potency score (higher = more potent),UXS1,-0.24
TTACTGGTCATGTTAGGAGGAG,sensor-assay potency score (higher = more potent),VAMP1,-0.535
TTTGCAGGTTCCGCACACGATC,sensor-assay potency score (higher = more potent),VAMP8,-1.07
AAGGACAATCATCTTCACGTTC,sensor-assay potency score (higher = more potent),VAMP8,-0.269
TTCTGGGTCATAATATTCTTAA,sensor-assay potency score (higher = more potent),VAMP8,-1.25
ATGTCGTCTTGAAGTGCTCAGA,sensor-assay potency score (higher = more potent),VAMP8,-1.56
TAGATCGCTGACGTACTGGAAC,sensor-assay potency score (higher = more potent),UXS1,-0.778
ATTTGTATATTTTTTATCTGGA,sensor-assay potency score (higher = more potent),UTS2D,-0.591
TCTTCCACCAGAATTTTCGAGC,sensor-assay potency score (higher = more potent),VAMP8,-0.564
TTGACTGCAAAGTCCCAGGGTT,sensor-assay potency score (higher = more potent),VAMP1,0.215
TTTTAGTTCACCATTTTCCTGG,sensor-assay potency score (higher = more potent),UXS1,0.218
ATAACTACCACGATGATGGCAC,sensor-assay potency score (higher = more potent),VAMP1,0.289
TAACTGAGCAAATTCTAGGATT,sensor-assay potency score (higher = more potent),UXS1,-0.862
AAAGTTAGGAGTCCAAAGCAAA,sensor-assay potency score (higher = more potent),UTS2D,-1.56
TAGGATTGTGTGTTCTTCTGGG,sensor-assay potency score (higher = more potent),UXS1,0.906
TTTAGCTTGGCAGCACTGCTCT,sensor-assay potency score (higher = more potent),VAMP1,-0.465
TTAGTGGTTCAACCATCTCTTC,sensor-assay potency score (higher = more potent),UXS1,-1.31
TATCTGGTCAACCTCGATGTAG,sensor-assay potency score (higher = more potent),UXS1,-1.33
ATCATCTTCACGTTCTTCCACC,sensor-assay potency score (higher = more potent),VAMP8,-0.825
TTTCGAGCCACCTTCTGCGATG,sensor-assay potency score (higher = more potent),VAMP8,-0.89
TATACATGTAGTTTGGAGGGGA,sensor-assay potency score (higher = more potent),UXS1,0.245
TTAACTGAGCAAATTCTAGGAT,sensor-assay potency score (higher = more potent),UXS1,0.0899
TTTTGTTGCACATTTGCTCATG,sensor-assay potency score (higher = more potent),VAMP1,-0.374
TTGTAAAAAAATCAACACGGAT,sensor-assay potency score (higher = more potent),UTS2D,-1.39
TATGATGTCCACCACCTCCTCC,sensor-assay potency score (higher = more potent),VAMP1,-0.679
ATGATCATCATCTTGCAGTTTT,sensor-assay potency score (higher = more potent),VAMP1,-0.861
TTTGGTGGAAGTACAACTGTTG,sensor-assay potency score (higher = more potent),VAMP1,0.106
TGCTGTAGTCGTCTGTTACTGG,sensor-assay potency score (higher = more potent),VAMP1,-0.0703
TCTTTTAGCTTTTCCAGCTGGT,sensor-assay potency score (higher = more potent),UTS2D,0.0536
TTTTCGAGCCACCTTCTGCGAT,sensor-assay potency score (higher = more potent),VAMP8,-1.17
TAATTAACTGAGCAAATTCTAG,sensor-assay potency score (higher = more potent),UXS1,-1.25
TTGTCTGAGACCCGGATCCGTA,sensor-assay potency score (higher = more potent),UXS1,-1.19
AGATCCTCTGTCTTGTTGCGGA,sensor-assay potency score (higher = more potent),VAMP8,-1.4
TCCTCCTTCTTCCAGTTCCTTC,sensor-assay potency score (higher = more potent),WFDC12,-1.8

# Reference: the OligoGym collection
